Test results published in PubChem BioAssay (NCATS).
Records with an inconclusive call do not appear. A number with no mark means an inactive call. The source made the active and inactive calls. Calls follow the shape of the dose curve; as a rule, active = well fitted inhibition curve with a large enough effect; inconclusive = small, poorly fitted or top-dose-only effect; inactive = no such curve, though single readings can be large or run the other way. Positions of bridges follow the written chain, without caps; N, C: chain ends. Non-standard residues stand in square brackets, D forms with d. Residues, ends and D or L forms follow the SMILES beside them. ξ: configuration not given here. *: point of attachment. ξDab(CH2SO3H) = NC(CCNCS(=O)(=O)O)C(=O)O; Octanoyl(6-Me) = CCC(C)CCCCC(=O)*; Dab = NCC[CH](N)C(=O)O

These compounds were tested on Zika virus NS2B-NS3 protease (linked) (assay: 384 well plate NINDS AMC confirmatory qHTS for Zika virus inhibitors (AID 1347163; also: nearly all actives have a fitted effect of over 50% in size;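 as to activity change, negative = inhibition: fluorescence of AMC released from Ac-VKTGKR-AMC peptide cleaved by the protease; top concentration of the series differs between compounds; 0% = no-inhibitor control and -100% = no-enzyme control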)). Settings: Recombinant NS2B-NS3 protease, Ac-VKTGKR-AMC fluorescence; series mostly up to 1 mM; activity change, negative = inhibition: at the top concentration.
Text: Description: Assay Submitters (PI): Avindra Nath, Ph.D., National Institute of Neurological Disorders and Stroke (NINDS), Bethesda, MD Radhakrishnan Padmanabhan, Ph.D., Georgetown University (GU), Washington D.C. Zika Virus causes congenital defects, including microcephaly and is associated with Guillain-Barre syndrome, eningoencephalitis and myelitis in infected adult. […] Using a target-based approach, we hope to establish a screening paradigm to uncover novel, cell-active NS2B-NS3 protease (Zika Virus) specific inhibitors from NCATS' collection of small molecules using qHTS. […] Four assay panel was created to identify potential Zika Virus inhibitors. Namely, (1) GU unlinked NS2B-NS3 AMC tagged protease qHTS, (2) GU unlinked NS2B-NS3 Rhodamine tagged protease qHTS, (3) NINDS linked NS2B-NS3 AMC tagged protease qHTS, (4) NINDS linked NS2B-NS3 Rhodamine tagged protease qHTS. Active compounds are validated using a secondary assay in 384 well plate format. Early Translation Branch (ETB) National Center for Advancing Translational Sciences (NCATS), Rockville, MD National Institute of Health (NIH), Bethesda, Maryland
384-well NINDS AMC Assay The protease was diluted to 7.5 nM, 40.9 nM, or 82 nM in assay buffer and dispensed into a 96-well PCR plate (Applied Biosystems); 20 or 22 microL was transferred to a black 384-well assay plate (final protease concentration of 5 nM, 30 nM, or 60 nM, respectively). Compounds (3 microL, 1 microM - 10 mM, DMSO) were diluted and transferred to the assay plate (final concentrations ranged from 100 nM to 1 mM). Compounds were incubated with protease for ~15 minutes. The substrate, Ac-VKTGKR-AMC (Genscript), was dissolved in DMSO to a concentration of 6 mM and further diluted into assay buffer to a working concentration of 180 microM, then dispensed into a 384-well preparation plate (Eppendorf). A multichannel repeat pipettor was used to add 3 or 5 microL of substrate to the assay plate to give a final concentration of 30 microM. The plate was incubated in the dark at room temperature. After 25 minutes, the fluorescence intensity (excitation: 355 nm, emission: 460 nm) was measured and normalized to no-enzyme and no-inhibitor controls. Aprotinin39 (VWR) was used as an intraplate control.
Potency is read from the fitted curve at half-maximal effect.

| SMILES | Potency | activity change, negative = inhibition |
| --- | --- | --- |
| Cc1ccc(-c2cc(C(F)(F)F)c(C#N)c(SCC(=O)O)n2)cc1 | 141 µM (active) |  |
| O=C(OCc1cc(=O)n2nc(C3CC3)sc2n1)c1ccc(NC(=O)c2ccccc2F)cc1 |  | 61% |
| O=C(O)c1cccc(-c2ccc(OC(F)(F)F)cc2)c1 |  | -29% [at 1.5 mM] |
| CN(Cc1ccc(C(=O)O)cc1)c1ccc(OCc2c(-c3c(Cl)cccc3Cl)noc2C2CC2)nc1C(F)(F)F | 3.98 µM (active) |  |
| O=[S+]([O-])([O-])c1ccc2c(c1)cc([S+](=O)([O-])[O-])c1nn(-c3ccc(/C=C/c4ccc(-n5nc6c([S+](=O)([O-])[O-])cc7cc([S+](=O)([O-])[O-])ccc7c6n5)cc4[S+](=O)([O-])[O-])c([S+](=O)([O-])[O-])c3)nc12 |  | 9280% |
| Cc1ccc(NC(=O)c2ccc3c(O)c(S(=O)(=O)c4ccccc4)c(=O)[nH]c3c2)cc1Cl | 282 µM (active) |  |
| O=C(O)c1ccccc1-c1c2cc(I)c(=O)c(I)c-2oc2c(I)c(O)c(I)cc12 | 56.2 µM (active) |  |
| N#CC(C#N)=C(N)/C(C#N)=C/c1cc(O)c(O)c(O)c1 | 112 µM (active) |  |
| O=C(O)c1c(Br)c(Br)c(Br)c(Br)c1C1c2ccc(O)cc2Oc2cc(O)ccc21 | 14.1 µM (active) |  |
| O=C(O)Cn1ccc2cc(OCc3cccc(-c4cccc(C(F)(F)F)c4)c3)cnc21 | 141 µM (active) |  |
| Cc1c(C2(c3cc(C(C)C)c(O)c(Br)c3C)OS(=O)(=O)c3ccccc32)cc(C(C)C)c(O)c1Br | 126 µM (active) |  |
| C=C1c2c(Cl)ccc(O)c2C(O)=C2C(=O)[C@]3(O)C(O)=C(C(N)=O)C(=O)[C@@H](N(C)C)[C@@H]3[C@@H](O)C12 (stereo not given in full) | 70.8 µM (active) |  |
| Cc1ccc2nc(NS(=O)(=O)c3ccc(Cl)cc3)c(Nc3ccc(C(=O)O)cc3)nc2c1 | 141 µM (active) |  |
| O=C(OC1Cc2c(O)cc(O)cc2OC1c1cc(O)c(O)c(O)c1)c1cc(O)c(O)c(O)c1 (stereo not given) | 15.8 µM (active) |  |
| CC1(C(=O)O)NCCc2cc(O)c(O)cc21 (stereo not given) |  | 551% |
| COc1cc(-c2ccc(N=Nc3ccc4c(S(=O)(=O)O)cc(S(=O)(=O)O)c(N)c4c3O)c(OC)c2)ccc1N=Nc1ccc2c(S(=O)(=O)O)cc(S(=O)(=O)O)c(N)c2c1O | 7.08 µM (active) |  |
| COC(=O)c1ccc(NC(=O)CSc2ncc3c(n2)-c2cc(Cl)ccc2N(Cc2ccccc2)S3(=O)=O)cc1 |  | 128% |
| Clc1cc(OCc2nnc3sc(Cc4ccccc4)nn23)c(Cl)cc1OCc1nnc2sc(Cc3ccccc3)nn12 | 28.2 µM (active) |  |
| O=C(O)COc1ccccc1C1Nc2ccccc2-c2nnc(SCc3ccc(Cl)cc3)nc2O1 (stereo not given) | 316 µM (active) |  |
| O=C(O)c1cc(-n2c(/C=C\c3ccc(F)cc3)nc3ccccc3c2=O)ccc1Cl | 200 µM (active) |  |

| SMILES | Potency | activity change, negative = inhibition |
| --- | --- | --- |
| CCOC(=O)c1cccc(NC(=O)CSc2ncc3c(n2)-c2ccc(Cl)cc2N(Cc2ccccc2)S3(=O)=O)c1 |  | 363% |
| C=CC(C)(C)c1[nH]c2ccccc2c1C1=C(O)C(=O)C(c2c[nH]c3c(CC=C(C)C)cccc23)=C(O)C1=O | 11.2 µM (active) |  |
| Nc1cc(N)c(N=Nc2ccc(S(=O)(=O)Nc3nccs3)cc2)cc1N=Nc1ccc(S(=O)(=O)Nc2nccs2)cc1 | 63.1 µM (active) |  |
| CCN(Cc1cccc(S(=O)(=O)O)c1)c1ccc(C(=C2C=CC(=[N+](CC)Cc3cccc(S(=O)(=O)O)c3)C=C2)c2ccccc2S(=O)(=O)[O-])cc1 | 200 µM (active) |  |
| O=C(O)c1cc(-c2ccc(C(F)(F)F)cc2)nc2n[nH]c(-c3ccccc3)c12 |  | 289% |
| CC[C@H](C)[C@H]1O[C@]2(CC[C@@H]1C)C[C@@H]1C[C@@H](C/C=C(\C)[C@@H](O[C@H]3C[C@H](OC)[C@@H](O[C@H]4C[C@H](OC)[C@@H](O)[C@H](C)O4)[C@H](C)O3)[C@@H](C)/C=C/C=C3\CO[C@@H]4[C@H](O)C(C)=C[C@@H](C(=O)O1)[C@]34O)O2 |  | 2.22% |
| O=c1oc2cc(O)ccc2cc1-c1nc(-c2ccc(Cl)c(Cl)c2)cs1 |  | 58.6% |
| O=C(O)COc1ccc(-c2nccc3c2C(=O)N(Cc2cccc(C(F)(F)F)c2)CC(CNC(=O)c2cccc(Cl)c2)O3)cc1 (stereo not given) |  | -25.4% |
| Cc1ccc2nc(-c3ccc(N=Nc4cc(S(=O)(=O)O)c5ccccc5c4O)cc3)sc2c1S(=O)(=O)O |  | 285% |
| CCOC(=O)c1ccc(NC(=O)CSc2nc(-c3ccc(F)cc3)cc(C(F)(F)F)c2C#N)cc1 |  | 1380% |
| CC(C)c1ccc(NC(=O)c2ccc3c(O)c(S(=O)(=O)c4ccccc4)c(=O)[nH]c3c2)cc1 | 282 µM (active) |  |
| O=C1c2c(O)ccc([N+](=O)[O-])c2C(=O)c2c([N+](=O)[O-])ccc(O)c21 | 100 µM (active) |  |
| O=C(O)c1c(-c2ccccc2)oc2ccc(OCc3ccc(Cl)c(Cl)c3)cc12 |  | 4240% |
| N#C/C(=C\c1ccc(-c2cc(Cl)ccc2Cl)o1)C(=O)Nc1ccccc1C(=O)O | 20 µM (active) |  |
| Cc1ccc(NC(=O)c2ccc3c(O)c(S(=O)(=O)c4ccc(Cl)cc4)c(=O)[nH]c3c2)cc1 | 251 µM (active) |  |
| O=c1oc2ccccc2cc1-c1nnc(Nc2ccc(Cl)cc2Cl)s1 | 50.1 µM (active) |  |
| O=C(OC1Cc2c(O)cc(O)cc2OC1c1cc(O)c(O)c(O)c1-c1c(C2Oc3cc(O)cc(O)c3CC2OC(=O)c2cc(O)c(O)c(O)c2)cc(O)c(O)c1O)c1cc(O)c(O)c(O)c1 (stereo not given) | 20 µM (active) |  |
| CC[C@@H](C(=O)[C@H](C)[C@@H](O)[C@H](C)CCc1ccc(C)c(O)c1C(=O)O)C1O[C@@](CC)(C2CC[C@](O)(CC)[C@H](C)O2)C[C@@H]1C (stereo not given in full) | 158 µM (active) |  |
| Cc1ccc(S(=O)(=O)Nc2cc(SCC(=O)O)c(O)c3ccccc23)cc1[N+](=O)[O-] | 31.6 µM (active) |  |
| CCC(C)CCCCC(=O)NC(CCNCS(=O)(=O)O)C(=O)NC(C(=O)NC(CCNCS(=O)(=O)O)C(=O)NC1CCNC(=O)C(C(C)O)NC(=O)C(CCNCS(=O)(=O)O)NC(=O)C(CCNCS(=O)(=O)O)NC(=O)C(CC(C)C)NC(=O)C(CC(C)C)NC(=O)C(CCNCS(=O)(=O)O)NC1=O)C(C)O (stereo not given) ({Octanoyl(6-Me)}-[ξDab(CH2SO3H)]T[ξDab(CH2SO3H)][Dab][ξDab(CH2SO3H)]LL[ξDab(CH2SO3H)][ξDab(CH2SO3H)]T; lactam 4-C; configuration not given here) | 25.1 µM (active) |  |
